Screening results deposited in PubChem by National Center for Advancing Translational Sciences (NCATS).
SMN2 splice enh – increases expression of the SMN2 splice variant | HEK293 SMN2-luciferase splicing reporter, luminescence, 30-36 h | Potency, µM (highest dose often 46.1 µM), hits mostly activators | 2.8% of 210,000 active; further: nearly all actives have a fitted effect of over 55% in size
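HEK293 cells carry an SMN2 […]–luciferase reporter in which exon 7 inclusion puts luciferase in frame. Cells were plated 10-12 h before compound addition, then incubated 30-36 h at 37C. ONE-Glo luminescence was read; sodium butyrate at 4.5 mM final served as control.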
NPC1 promoter act – activates the NPC1 promoter; 2.4% of 320,000 active; Potency, µM (series often up to 9.22 µM), actives largely listed as activators; Huh7 NPC1 promoter luciferase reporter, 24 h; further: nearly all actives have a fitted effect of over 60% in size
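NPC1 promoter–luciferase Huh7 cells; 24 h compound; luminescence.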
Rab9 prom act – activators of Rab9 promoter. 2.8% of 320,000 active. AID 485297. Potency, µM (doses to about 9.22 µM), actives largely listed as activators. Huh7 Rab9 promoter-luciferase reporter, luminescence, 24 h; further: nearly all actives have a fitted effect of over 60% in size
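Huh7 cells stably carrying a Rab9 promoter-luciferase reporter, 1500 cells per well in OP-MEM I with 10% FBS, treated with compound 24 hours at 37C. Luciferase activity read by luminescence after 10 minutes with Amplite reagent.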
ELG1 genotoxic – genotoxicity induction in ELG1-luciferase HEK293T cells | 1.3% of 330,000 active | HEK293T ELG1-luciferase reporter, luminescence, 16 h | Potency, µM (doses to about 46 µM), most hits filed as activators; further: nearly all actives have a fitted effect of over 60% in size
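Quantitative HTS format in 1536-well plates. HEK293T ELG1-luciferase reporter cells receive test compound and are incubated 16 hr at 37 °C, 5% CO2; ONE-Glo added, 30 min room temperature, then luminescence read.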
FLuc counter – inhibits or activates purified firefly luciferase, miR-21 counter-screen. 6.9% of 360,000 active. purified FLuc, Km substrates, luminescence inhibition. Potency, µM (doses to about 57.5 µM), usual class: inhibitors. P08659. AID 588342; further: nearly all actives have a fitted effect of over 55% in size
Target sequence (P08659 whole entry, looked up): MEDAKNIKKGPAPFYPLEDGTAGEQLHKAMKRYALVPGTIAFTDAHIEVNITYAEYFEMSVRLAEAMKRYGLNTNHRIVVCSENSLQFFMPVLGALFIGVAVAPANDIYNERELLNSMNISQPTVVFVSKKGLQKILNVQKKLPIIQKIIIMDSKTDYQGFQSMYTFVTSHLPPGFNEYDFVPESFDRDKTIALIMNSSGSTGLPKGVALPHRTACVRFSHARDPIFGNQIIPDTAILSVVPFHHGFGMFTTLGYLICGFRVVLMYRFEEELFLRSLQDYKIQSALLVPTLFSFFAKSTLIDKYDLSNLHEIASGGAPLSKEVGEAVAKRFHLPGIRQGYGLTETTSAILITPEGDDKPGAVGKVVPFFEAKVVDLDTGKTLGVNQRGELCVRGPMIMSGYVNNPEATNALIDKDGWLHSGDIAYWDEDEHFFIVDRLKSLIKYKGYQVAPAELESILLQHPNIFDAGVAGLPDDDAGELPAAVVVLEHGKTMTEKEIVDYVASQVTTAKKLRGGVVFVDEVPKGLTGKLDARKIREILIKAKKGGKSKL
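Purified P. pyralis luciferase (10nM final) with 10uM D-luciferin and 10uM ATP (Km levels) in 50mM Tris acetate pH 7.5, 10mM Mg acetate, 0.01% Tween-20, 0.05% BSA; qHTS 6-point titration, ~60 µM downward; luminescence read.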
Luc counter – blocks Kinase-Glo luciferase, a counter-screen artifact | Kinase-Glo luciferase, ATP luminescence, 8 min | 0.28% of 200,000 active | AID 1379 | Potency, µM (highest dose often 38.3 µM), hits mostly inhibitors; further: nearly all actives have a fitted effect of over 60% in size
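Compounds were added to a substrate mix at pH 7.2 (50 mM imidazole, 10 uM ATP, within the enzyme's linear range), followed by Kinase-Glo detection reagent; luminescence was measured after 8 minutes at ambient temperature.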
Hits are given with their value; n = inactive; u = inconclusive; x = no result given; [ ] = dose if it differs, or a comment. Rows were chosen to be rich in hits. Some 7.3% of all compounds tested hit in one or more screens of this group. The call rests on the fitted dose curve; in most records, active means well fitted curve in the direction sought with a large enough effect; inconclusive means small, poorly fitted or top-dose-only effect, or another doubt; inactive means no such curve, though single readings can be large; an effect the other way counts as inactive or inconclusive.

SMILES	SMN2 splice enh	NPC1 promoter act	Rab9 prom act	ELG1 genotoxic	FLuc counter	Luc counter
CCC(=O)NC1=C(Nc2ccc(N)cc2)C(=O)c2ccccc2C1=O	x	n	2.8µM	n	27µM	x
O=C(CSc1nnc(-c2ccccc2Br)o1)N1CCOCC1	x	2.8µM	4µM	u	19µM	x
CCN(CC)S(=O)(=O)c1ccc(N2C(=O)CC2(/C=C/c2ccccc2)C(=O)NC2CCCC2)cc1 (stereo not drawn)	n	n	n	n	n	n
CN(C)c1ccc(NC(=O)Nc2ccc3snnc3c2)cc1	n	u	u	n	7.6µM	n
O=C(COc1ccc(OCc2ccccc2)cc1)NC1CCOC1=O (stereo not drawn)	n	n	n	n	21µM	n
COc1ccc2cc(C(=O)c3ccccc3)c(=O)oc2c1	n	u	u	u	u	n
COc1cc(NS(=O)(=O)c2ccc(NC(=S)NC(=O)/C=C/c3ccc(OC)c(OC)c3)cc2)ncn1	n	n	n	n	n	n
O=C(COC(=O)CCc1nc2ccccc2c(=O)[nH]1)NC1CCS(=O)(=O)C1 (stereo not drawn)	n	n	n	x	n	n
CC1CCN(C(=O)c2ccc(-c3ccccc3Cl)o2)CC1	x	0.89µM	0.32µM	u	2.1µM	x
COc1ccc(-c2csc3nc(-c4cccnc4)nc(Cl)c23)cc1OC	n	n	n	n	n	n
N#Cc1nc(Nc2cccc(Cl)c2)c2ncn(C3CCCC3)c2n1	x	3.5µM	n	u	1.3µM	x
COc1ccc(-c2nnc(Nc3nc4c(OC)cccc4s3)o2)c(OC)c1	n	n	n	n	9.53µM	n
Cc1ccc(Cn2c(Cc3ccccc3)nc3ccccc32)cc1	n	n	n	n	u	n
Cc1sc2ncn(CC(=O)NCCCN3CCC(C)CC3)c(=O)c2c1S(=O)(=O)N1CCC(C)CC1	x	n	n	n	n	x
Cc1noc(C)c1CSCC(=O)NC1=NCCS1	x	n	n	n	n	x
C[C@H](N)CCP(=O)(O)O	n	x	x	x	x	x
Cc1ccc(-c2nc3ccccc3nc2NN)cc1	x	n	u	8.2µM	1.35µM	x
O=C(NCc1ccccc1)c1nc2ccccc2s1	n	n	n	n	u	n
CCOc1ccc2nc(N(CCCN(C)C)C(=O)c3ccc4c(c3)CCCC4)sc2c1	x	n	n	n	n	x
CCOc1ccc2oc(C(=O)NC3CC(C)(C)NC(C)(C)C3)c(C)c2c1	n	n	n	n	n	n
COc1ccccc1Nc1nc(-c2cccnc2)cs1	x	u	u	n	13µM	x
O=C(O)c1cc(N/N=C/C=C/c2ccccc2)ccc1Cl	10µM	0.4µM	0.35µM	9.2µM	7.6µM	n
O=C(C1=C[C@H](C2CCCCC2)C[C@H](OCCCCO)O1)N1CCOCC1	x	n	n	n	n	x
CN(C)c1ccc(CNC(=O)c2cnc3sc(N4CCCC4)nn3c2=O)cc1	x	x	x	x	n	x
Cc1ccc(C(=O)Nc2nc(-c3cc(Cl)sc3Cl)cs2)cc1	n	n	n	n	9.5µM	n
SMILES	SMN2 splice enh	NPC1 promoter act	Rab9 prom act	ELG1 genotoxic	FLuc counter	Luc counter
CCOc1ccc(C(=O)NCC(=O)OCC(=O)Nc2nnc(-c3ccccc3)o2)cc1	x	n	n	n	13µM	x
CCS(=O)(=O)c1nn2c(N)c(/C=C3/C=CC(=O)C(OC)=C3)c(=O)nc2s1	n[1.84 µM]	n	n	n	u	n
Cc1nc2cc(-c3ccc(Cl)cc3)nn2c(C)c1CCC(=O)NCc1ccco1	n	n	n	n	n	n
O=C(c1ccc2c(=O)n3c(nc2c1)CCCCC3)N1CCCCC1	x	n	n	n	n	x
O=C(NC(Nc1nc2ccccc2s1)(C(F)(F)F)C(F)(F)F)c1ccccc1	n	n	n	n	n	n
CC(=O)c1c(C)[nH]c(C(=O)Nc2ccccn2)c1C	x	1.3µM	3.2µM	10µM	9.5µM	x
COc1cc(C)ccc1OCCOCCOc1cccc2ccc(C)nc12	n	n	n	n	n	n
O=C(CSc1nnc(-c2ccc3c(c2)OCCO3)o1)N1CCCC1	u	u	2.5µM	u	6.7µM	n
